CHX counter: counter-screen for Shiga toxin inhibitors: cycloheximide protein synthesis inhibition; cell reporter, cycloheximide protein synthesis inhibition counterscreen; max response, %; 12% of 300,000 active; AID 2314; in the data active means max response mostly above about 13%, no sharp cut-off; inactive means mostly below about 14%; further: read at 38.3 µM for the half of the compounds with a filed dose; 0% is about no effect
HCV inh: HCV inhibition. Huh7.5.1 HCVcc-Cre infection, luciferase reporter, 44 h. 3.4% of 340,000 active. Potency, µM (doses to about 41.8 µM), for inactives: at the highest dose activity change, negative = inhibition, actives largely listed as inhibitors; further: potency means the concentration at half of the fitted maximal effect; on the % scale 0 is the no-effect control and ±100 the full control effect
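Cells (1,000/well) were plated 4 h before compound, then infected with HCVcc-Cre virus (~0.5 moi). After 44 h further culture, infection was read as luciferase luminescence following a 15 min substrate incubation at room temperature.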
Pf growth 48h: P. falciparum growth inhibition at 48 hours (one generation); P. falciparum luciferase growth in erythrocytes, 48 h; Potency, µM (top dose mostly 28.7 µM), without a hit: top-dose activity change, negative = inhibition, most hits filed as inhibitors; 5.9% of 310,000 active; AID 504832; further: potency means the concentration at half of the fitted maximal effect; on the % scale 0 is the no-effect control and ±100 the full control effect
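Read-out is firefly luciferase luminescence from an integrated reporter in P. falciparum, so falling signal marks reduced parasite growth. Infected erythrocytes were at 2% hematocrit and 0.1% parasitemia (final) in Albumax-supplemented RPMI 1640.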
Pf growth 96h: inhibits malaria parasite growth, 96 h. P. falciparum luciferase reporter growth, 96 h. Potency, µM (doses to about 28.7 µM), for the others: at the highest dose activity change, negative = inhibition, usual class: inhibitors. 6.9% of 320,000 active. AID 504834; further: potency means the concentration at half of the fitted maximal effect; on the % scale 0 is the no-effect control and ±100 the full control effect
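Delayed-death screen, second-generation endpoint: infected erythrocytes, 2% hematocrit, 0.05% parasitemia final; 96 hours at 37 C, 5% CO2; luciferase detection reagent; luminescence decrease equals reduced growth.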
HCMV inh: inhibitors of human cytomegalovirus | HFF cells, HCMV-luciferase reporter, 72 h; hits give low values | 4.5% of 410,000 active | activity change, negative = inhibition, % at 57.5 µM | AID 1259415; in the data active means activity change below about -60%; inconclusive means no clear call, values can overlap the other calls; inactive means above about -39%; further: on the % scale 0 is the no-effect control and ±100 the full control effect
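Luciferase read-out from HCMV-luciferase-infected HFFs (MOI 1 PFU/cell) 72 h post infection at 37C; compounds added after 16 h cell attachment; activity normalized between buffer-only basal and Salinomycin (10uM) inhibitor controls.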
Shiga inhibitor: blocks Shiga toxin action in Vero cells. AID 2315. inhibition, % at 38.7 µM. 9.2% of 290,000 active. Vero cells, Shiga toxin protein synthesis inhibition reporter; in the data active means inhibition mostly above about 28%, no sharp cut-off; inactive means mostly below about 43%; further: 0% is about no effect
Starred values were filed as active, the others as inactive; ? = inconclusive; / = no result shown; ! = not confirmed by another sample; [ ] = dose if it differs, or a comment. Hits are enriched below; roughly 21% of the tested compounds scored in any of these assays. Unless noted, the call rests on the fitted dose curve; in most records, active means well fitted inhibition curve with a large enough effect; inconclusive means small, poorly fitted or top-dose-only effect, or another doubt; inactive means no such curve, though single readings can be large or run the other way.

SMILES	CHX counter	HCV inh	Pf growth 48h	Pf growth 96h	HCMV inh	Shiga inhibitor
Cc1cc(C)c(OCC(=O)N/N=C/c2ccc3c(c2)OCO3)c(C)c1	-4.1	-10.4%	10.2%	11.7µM*	-37.8	-11.2
O=C(N/N=C/c1ccc2c(c1)OCO2)C(O)c1ccccc1 (stereo not given)	59.5*	-3.1%	69.6%	?	-24.0	54.1*
O=C(OC1CCN(CCCl)CC1)C(c1ccccc1)c1ccccc1	/	31.6µM*	?	?	?	/
CCOC(=O)c1cnc2ccccc2c1NCCc1ccc(OC)c(OC)c1	-1.5	?	11.7µM*	1.65µM*	-17.8	-22.8
CCC(=O)N1CCc2cc(CNC(=O)Nc3cc(C)ccc3C)ccc21	/	/	/	/	0.0	/
CN(C)c1ccc(C2NC(=O)c3ccccc3N2)cc1 (stereo not given)	46.4*	?	101.0%	-1.4%	12.0	65.8*
Cc1ccc(CC(=O)N/N=C/c2ccc3c(c2)OCO3)cc1	25.8*	-26.0%	60.1%	-8.3%	-22.7	42.9*
COc1cccc(CNCCc2c[nH]c3ccccc23)c1	-10.1	-0.1%	22.1%	?	-2.6	2.5
COc1ccc(C(=S)N2CCCC2)cc1OC	-1.2	9.6%	/	-1.9%	25.4	14.3
COc1cc(/C=N/NC(=O)c2cccc(S(=O)(=O)N3CCOCC3)c2)cc(OC)c1O	9.1	-10.0%	-10.7%	3.1%	34.7	-3.4
N#C/C(=N\Nc1ccccc1)C(=N)N1CCCCCC1	37.9*	1.4%	198.9%	478.6%	120.3	71.2*
Cc1cc(NC(=O)c2cccs2)ncc1NC(=O)C(C)C	38.3*	13.1%	231.7%	2.33µM*	107.3	39.1*
Cc1ccccc1NS(=O)(=O)c1ccc2[nH]cc(C(=O)NC3CCCCC3)c(=O)c2c1	/	/	11.7µM*	11.7µM*	35.8	/
CCN(CC)S(=O)(=O)c1ccc2[nH]cc(C(=O)NC3CC3)c(=O)c2c1	1.2	-11.2%	-6.7%	0.465µM*	-20.9	-4.9
COc1ccc2c(c1)C(c1ccc(C)o1)=NNC(c1cccnc1)=N2	0.8	?	?	?	7.9	12.1
CCN(CC(=O)Nc1ccc2c(c1)OCCO2)C(=O)/C=C/c1ccc([N+](=O)[O-])cc1	/	?	-15.0%	-25.3%	75.5	/
COc1ccc(Cl)c2sc(NC(=O)c3ccc(S(=O)(=O)N4CCOCC4)cc3)nc12	/	/	/	/	4.7	/
O=C(OCC(=O)N1CCOCC1)c1ccc(F)cc1Cl	35.4*	-6.9%	47.3%	82.3%	42.9	51.0*
O=C(O)COc1ccccc1/C=N/NC(=O)CN1CCN(Cc2ccc(Cl)cc2)CC1	-3.2	-1.0%	30.6%	-19.6%	0.0	-4.1
O=C(c1cccc(C(F)(F)F)c1)C1CCCN(C(=O)CCCn2cncn2)C1 (stereo not given)	10.5*	2.8%	40.2%	?	-17.2	14.6
Cc1nn(CCCC(=O)NCCc2ccccc2)c(=O)c2nn(-c3ccccc3)c(C)c12	2.6	-5.8%	-19.0%	?	0.9	5.2
N#CCCn1cc(CNC2CCC(O)CC2)c2ccccc21 (stereo not given)	-2.1	6.0%	22.7%	34.3%	-1.1	-19.5
COP(=O)(OC)C(NC(=O)/C=C/c1ccccc1)C(Cl)(Cl)Cl (stereo not given)	21.3	-15.1%	45.2%	44.4%	-2.5	54.7*
CCn1nc(C)c(Br)c1-c1nc(-c2cccc(C)c2)no1	11.4	-12.6%	10.6%	50.4%	31.7	0.6
CCOC(=O)C1CCN(C(=O)Cn2nc(CC)n3c(cc4sccc43)c2=O)CC1	/	/	/	/	-26.1	/
SMILES	CHX counter	HCV inh	Pf growth 48h	Pf growth 96h	HCMV inh	Shiga inhibitor
CC1(C)CC(=O)C(C=NCCN2CCN(CCc3ccccc3)CC2)=C(O)C1	-1.2	11.2µM*	?	?	30.8	-2.2
Cc1nc2c(cnn2-c2ccccc2Cl)c(=O)n1-c1ccc(C(C)C)cc1	-2.6	?	/	2.62µM*	-60.2*!	-3.6
Cc1ccc2c(c1)c1c3n2CCN(CC(N)=O)C3CCC1 (stereo not given)	1.4	?	13.1µM*	-4.8%	-98.0*	77.5
COc1cc2c(cc1OC)C(c1cc3ccc(C)cc3[nH]c1=O)N(C(=O)c1ccco1)CC2 (stereo not given)	-4.6	19.5%	13.1µM*	5.3%	42.1	-4.4
CCNC(=S)Nc1ccc(Oc2ccccc2)cc1	/	-9.0%	/	/	-24.3	/
CC(C)C[C@H](NC(=O)[C@@H](O)[C@H](N)Cc1ccccc1)C(=O)O	/	/	0.757µM*	0.675µM*	?	/
O=C(Nc1ccccc1)N1CC(=O)N2[C@@H](CO)[C@H](c3ccc(Br)cc3)[C@@H]2C1	/	/	/	/	-6.4	/
c1ccc(CSc2ccc(-c3cccnc3)nn2)cc1	31.6*	6.6%	116.2%	-14.8%	3.0	98.5*
N#C/C(=N/Nc1ccccc1F)C(=N)N1CCOCC1	34.3*	20.1%	68.2%	115.0%	103.0	37.4
O=C(CSc1nc(=O)n(CCN2CCOCC2)c2c1CCC2)Nc1cccc(Cl)c1	/	/	/	/	14.3	/
O/N=C\c1ccc(-c2ccccc2)o1	21.3*	?	70.2%	-24.7%	9.4	92.5*
O=C(O)CCCC(=O)Nc1ccc(OCc2nc3ccccc3s2)cc1	49.9*	-1.4%	93.1%	13.9%	-7.1	98.1*
Cc1nc(NCc2ccccn2)c2c3c(sc2n1)CCCC3	-1.4	22.4µM*	?	?	-17.4	-9.4
CC(CN1CCCC1)OC(=O)C(c1ccccc1)c1ccccc1 (stereo not given)	-1.7	9.6%	24.0%	?	-13.6	-3.9
CC1(C)CC(=O)C(C=NCCc2ccc(O)cc2)=C(O)C1	-4.7	9.4%	-13.9%	5.22µM*	2.2	8.6
Cc1cc(NC(=O)c2cccs2)ncc1NC(=O)c1cccc(F)c1	42.4*	-15.2%	62.2%	5.22µM*	17.3	65.6*
O=C(N/N=C/c1c(O)ccc2ccccc12)Nc1ccccc1	/	?	/	/	-35.0	/
CC(=O)c1ccc(OCC(=O)NC2CCCCCC2)cc1	/	9.7%	-10.5%	2.5%	14.1	/
Cc1cccc(-c2noc(CCCC(=O)NC3CCCC3)n2)c1	0.4	-29.5%	-3.7%	2.0%	4.6	3.8
COc1cc2cc(CN(Cc3nnnn3C3CCCC3)C3CCCC3)c(=O)[nH]c2cc1OC	-2.6	/	6.2%	-32.2%	/	-4.4
Cc1c(NC(=O)C(C)N2C(=O)NC3(CCC(C)CC3)C2=O)c(=O)n(-c2ccccc2)n1C (stereo not given)	7.8	6.5%	21.3%	?	-15.7	25.7
COCCS(=O)(=O)N(Cc1ccccc1)[C@H](C(=O)OC)C(C)C	/	2.9%	/	/	4.7	/
COC(=O)[C@@H](NCc1cccc(CN([C@H](C(=O)OC)C(C)C)S(C)(=O)=O)c1)C(C)C	0.9	-13.7%	?	14.7µM*	?	-0.7
O=C(c1cccc(C(=O)N(c2ccccn2)C2CCCCC2)c1)N(c1ccccn1)C1CCCCC1	-5.9	-19.7%	11.7µM*	-27.1%	?	42.5
CCN(CC(=O)Nc1ccccc1C(F)(F)F)C(=O)CCOc1ccc(C)cc1	/	4.1%	18.2%	1.3%	8.8	/
C=C1CCC[C@]2(C)C[C@H]3OC(=O)C(CN4CCOCC4)[C@H]3C[C@@H]12 (stereo not given in full)	-2.9	4.3%	-11.1%	-1.0%	?	-6.9
CCCNC(=O)C(=O)Nc1ccc(N(C)C)cc1	31.3*	11.1%	497.0%	?	58.3	68.4*

Bioassay records: PubChem BioAssay, National Center for Advancing Translational Sciences (NCATS)
